From paper PMC5700166 come the findings set out here.

Holding throughout (assay): protein-binding microarray (PBM); PBM: ~300 nM protein, 6 mM HEPES pH 7.8, 80 mM KCl, 0.5 mM EDTA, 0.5 mM EGTA, 6% glycerol, 35 ng/ul poly-dIdC, 1% milk, 1 h, room temperature; Ap Aiptasia and Nv Nematostella (sea anemones) / Co Capsaspora / Aq Amphimedon (sponge) / Dm Drosophila / Hu human; RHD is the Rel homology domain; high values mean tight binding
What all share (conditions): dsDNA, one strand shown

The target in one experiment is T1, GST-Ap-NF-kB RHD (Exaiptasia pallida (Aiptasia), UniProt A0A913YAJ5 2-422).
T1 sequence: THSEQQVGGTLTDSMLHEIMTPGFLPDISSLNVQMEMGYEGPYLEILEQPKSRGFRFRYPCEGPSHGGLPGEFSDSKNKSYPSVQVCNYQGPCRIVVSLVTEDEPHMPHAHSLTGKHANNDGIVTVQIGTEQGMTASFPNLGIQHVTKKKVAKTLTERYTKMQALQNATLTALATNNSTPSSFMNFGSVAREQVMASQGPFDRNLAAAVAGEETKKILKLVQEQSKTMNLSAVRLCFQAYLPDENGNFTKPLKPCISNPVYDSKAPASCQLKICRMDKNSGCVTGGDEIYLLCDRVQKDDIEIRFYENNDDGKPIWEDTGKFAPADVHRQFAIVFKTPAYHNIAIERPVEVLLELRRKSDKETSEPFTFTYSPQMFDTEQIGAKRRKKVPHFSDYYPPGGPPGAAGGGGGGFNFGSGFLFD

Experiment [1] addresses T2, GST-Nv-NF-kB (Cys allele) (Nematostella vectensis, UniProt E5G601 2-411).
T2 sequence: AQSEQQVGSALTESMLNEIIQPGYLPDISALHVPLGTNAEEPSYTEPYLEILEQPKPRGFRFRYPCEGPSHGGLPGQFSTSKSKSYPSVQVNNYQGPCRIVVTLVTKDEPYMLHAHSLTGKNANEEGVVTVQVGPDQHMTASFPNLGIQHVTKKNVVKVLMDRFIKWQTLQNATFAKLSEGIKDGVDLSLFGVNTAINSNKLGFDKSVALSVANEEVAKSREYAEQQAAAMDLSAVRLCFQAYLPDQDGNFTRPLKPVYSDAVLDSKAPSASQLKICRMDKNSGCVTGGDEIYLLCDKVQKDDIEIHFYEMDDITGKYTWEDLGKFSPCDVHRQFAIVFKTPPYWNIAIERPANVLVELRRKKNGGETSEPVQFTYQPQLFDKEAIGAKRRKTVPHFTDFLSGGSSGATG

Experiment [2] deals with T3, GST-Nv-NF-kB (Ser allele) (Nematostella vectensis, UniProt A7UNT2 2-411).
T3 sequence: T2 sequence with Q21R, C66S, S207N, E215Q, V217A, E225K, A268E, D399E

In another experiment the target is T4, GST-Co-NF-kB (Capsaspora owczarzaki, UniProt F1ARL5 200-546).
T4 sequence: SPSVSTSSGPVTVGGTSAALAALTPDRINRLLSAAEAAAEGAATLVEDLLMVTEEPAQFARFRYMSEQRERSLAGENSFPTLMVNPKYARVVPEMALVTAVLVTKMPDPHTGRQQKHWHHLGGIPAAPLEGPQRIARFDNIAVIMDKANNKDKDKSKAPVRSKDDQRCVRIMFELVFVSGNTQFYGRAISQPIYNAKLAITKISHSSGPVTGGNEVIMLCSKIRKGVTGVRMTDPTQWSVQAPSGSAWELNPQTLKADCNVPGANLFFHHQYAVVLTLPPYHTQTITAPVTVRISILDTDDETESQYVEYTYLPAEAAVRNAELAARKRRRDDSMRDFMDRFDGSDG

In a further experiment the target is T5, GST-Dm-Relish (Drosophila melanogaster, UniProt Q94527 99-473).
T5 sequence: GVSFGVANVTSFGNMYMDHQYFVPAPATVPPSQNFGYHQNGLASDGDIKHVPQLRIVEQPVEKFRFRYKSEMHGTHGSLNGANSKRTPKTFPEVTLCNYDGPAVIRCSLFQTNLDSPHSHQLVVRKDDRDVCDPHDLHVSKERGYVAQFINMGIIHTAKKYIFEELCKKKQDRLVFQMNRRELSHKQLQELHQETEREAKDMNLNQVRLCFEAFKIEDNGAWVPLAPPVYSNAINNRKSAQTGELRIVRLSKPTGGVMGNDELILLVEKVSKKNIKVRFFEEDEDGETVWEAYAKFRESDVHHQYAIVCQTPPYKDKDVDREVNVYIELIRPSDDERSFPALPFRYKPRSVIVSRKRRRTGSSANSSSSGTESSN

The target of another experiment is T6, GST-Aq-NF-kB (Amphimedon queenslandica, UniProt A9Y5G7 2-389).
T6 sequence: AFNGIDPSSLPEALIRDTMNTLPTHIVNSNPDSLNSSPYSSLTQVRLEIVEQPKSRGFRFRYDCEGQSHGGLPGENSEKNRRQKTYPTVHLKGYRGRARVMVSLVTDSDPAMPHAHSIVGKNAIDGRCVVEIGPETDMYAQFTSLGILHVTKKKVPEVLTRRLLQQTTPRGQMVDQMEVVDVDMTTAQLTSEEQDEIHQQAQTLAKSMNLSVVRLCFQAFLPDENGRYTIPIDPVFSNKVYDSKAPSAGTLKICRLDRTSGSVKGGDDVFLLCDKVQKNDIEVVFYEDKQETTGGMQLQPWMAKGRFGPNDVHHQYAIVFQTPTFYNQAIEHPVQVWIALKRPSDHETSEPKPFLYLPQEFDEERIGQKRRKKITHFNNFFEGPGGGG

The next experiment deals with GST-Hu-p50 (Homo sapiens, UniProt P19838 7-356).
Sequence of GST-Hu-p50 (P19838 7-356): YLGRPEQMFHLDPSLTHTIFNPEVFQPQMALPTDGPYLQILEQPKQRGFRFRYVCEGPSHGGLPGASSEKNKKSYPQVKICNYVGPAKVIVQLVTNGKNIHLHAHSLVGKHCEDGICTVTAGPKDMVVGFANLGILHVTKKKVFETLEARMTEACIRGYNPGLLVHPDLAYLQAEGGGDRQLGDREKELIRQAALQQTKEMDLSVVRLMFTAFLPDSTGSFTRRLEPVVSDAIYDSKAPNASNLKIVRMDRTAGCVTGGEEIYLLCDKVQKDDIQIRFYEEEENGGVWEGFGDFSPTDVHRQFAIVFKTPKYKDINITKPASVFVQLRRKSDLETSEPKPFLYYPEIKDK

Substitutions are numbered along the chain they refer to.

“CCGATTAACATCAAATATCCCCATGATGTTAATCGGGTCTTGATTCGCTTGACGCTGCTG”: the binding signal was 6.82 z-score with GST-Ap-NF-kB RHD; 6.83 z-score in experiment [1]; 7.36 z-score in experiment [2]; 4.59 z-score in the experiment with GST-Co-NF-kB; 4.81 z-score in the experiment with GST-Dm-Relish; 4.67 z-score with GST-Aq-NF-kB. In the experiment with GST-Hu-p50, this sequence gave a binding signal of 5.18 z-score.
In the case of “CCGATTAACATCAGCCCGGGAAATGATGTTAATCGGGTCTTGATTCGCTTGACGCTGCTG”, the binding signal with GST-Ap-NF-kB RHD amounted to 2.45 z-score; in experiment [1], 2.27 z-score; in experiment [2], 2.11 z-score; in the experiment with GST-Co-NF-kB, 3.24 z-score; with GST-Dm-Relish, 1.04 z-score; with GST-Aq-NF-kB it was 2.09 z-score. This sequence also had a binding signal with GST-Hu-p50 of 1.28 z-score.
Turning to “CCGATTAACATCAGACTTTCCCCTGATGTTAATCGGGTCTTGATTCGCTTGACGCTGCTG”, the binding signal was 6.18 z-score with GST-Ap-NF-kB RHD; 7.69 z-score in experiment [1]; 8.83 z-score in experiment [2]; 7.36 z-score with GST-Co-NF-kB; 4.9 z-score in the experiment with GST-Dm-Relish; 6.81 z-score with GST-Aq-NF-kB. Further, the binding signal with GST-Hu-p50 came to 5.61 z-score.
As for “CCGATTAACATCAGGGGGGGCAATGATGTTAATCGGGTCTTGATTCGCTTGACGCTGCTG”, the binding signal with GST-Ap-NF-kB RHD stood at 4.42 z-score; in experiment [1] it was 3.92 z-score; in experiment [2], 3.15 z-score; with GST-Co-NF-kB, 4.99 z-score; with GST-Dm-Relish, 4.29 z-score; with GST-Aq-NF-kB it was 3.72 z-score. For the same sequence, the binding signal in the experiment with GST-Hu-p50 is 3.8 z-score.
In the case of “CCGATTAACATCAAACTCCCCCTTGATGTTAATCGGGTCTTGATTCGCTTGACGCTGCTG”, the binding signal with GST-Ap-NF-kB RHD stood at 8.05 z-score; in experiment [1] it was 6.74 z-score; in experiment [2], 8.38 z-score; with GST-Co-NF-kB it was 6.26 z-score; with GST-Dm-Relish it was 6.54 z-score; with GST-Aq-NF-kB, 6.59 z-score. The sequence further had a binding signal with GST-Hu-p50 of 7.29 z-score.
Turning to “CCGATTAACATCACGGCATTCCCTGATGTTAATCGGGTCTTGATTCGCTTGACGCTGCTG”, the binding signal stood at 2 z-score with GST-Ap-NF-kB RHD; 2.64 z-score in experiment [1]; 2.35 z-score in experiment [2]; 1.73 z-score with GST-Co-NF-kB; 2.31 z-score with GST-Dm-Relish; 3.81 z-score with GST-Aq-NF-kB. For the same sequence, the binding signal with GST-Hu-p50 was found to be 1.4 z-score.
Take “CCGATTAACATCAATCTCCCCCATGATGTTAATCGGGTCTTGATTCGCTTGACGCTGCTG”: the binding signal was determined as 6.53 z-score with GST-Ap-NF-kB RHD; 4.32 z-score in experiment [1]; 6.24 z-score in experiment [2]; 8.65 z-score in the experiment with GST-Co-NF-kB; 2.05 z-score with GST-Dm-Relish; 3.51 z-score in the experiment with GST-Aq-NF-kB. In the experiment with GST-Hu-p50, this sequence displayed a binding signal of 5.94 z-score.
Regarding “CCGATTAACATCAGGGGATTGGATGATGTTAATCGGGTCTTGATTCGCTTGACGCTGCTG”, the binding signal with GST-Ap-NF-kB RHD was determined as 4.77 z-score; in experiment [1] it was 4.99 z-score; in experiment [2] it was 6.52 z-score; in the experiment with GST-Co-NF-kB, 2.06 z-score; with GST-Dm-Relish, 2.73 z-score; with GST-Aq-NF-kB, 3.69 z-score. Moreover, in the experiment with GST-Hu-p50, the binding signal was 4.98 z-score.
As to “CCGATTAACATCAGGGGATTATATGATGTTAATCGGGTCTTGATTCGCTTGACGCTGCTG”, the binding signal with GST-Ap-NF-kB RHD was 7.99 z-score; in experiment [1], 9.17 z-score; in experiment [2] it was 9.52 z-score; in the experiment with GST-Co-NF-kB it was 4.18 z-score; in the experiment with GST-Dm-Relish, 6.72 z-score; with GST-Aq-NF-kB it was 7.52 z-score. In the experiment with GST-Hu-p50, the binding signal worked out at 6.4 z-score.
